This passage reports outcome and AC50 results from PubChem BioAssay (EPA / NIEHS).

“And” between values parts separate entries of the source, which are not always exact repeats. Equal values may be shown once. Inconclusive results are not listed. A structure can be active in one record and inactive in another. The source made the active and inactive calls. How the source made its calls: active means hit-call score of the fitted dose curve at least 0.9, where 1 is the maximum; inconclusive means response in the unintended direction; inactive means score below 0.9.

Sequence of rat Somatostatin Receptor (SST), Sstr1 (gene 25033) (P28646 whole entry, looked up): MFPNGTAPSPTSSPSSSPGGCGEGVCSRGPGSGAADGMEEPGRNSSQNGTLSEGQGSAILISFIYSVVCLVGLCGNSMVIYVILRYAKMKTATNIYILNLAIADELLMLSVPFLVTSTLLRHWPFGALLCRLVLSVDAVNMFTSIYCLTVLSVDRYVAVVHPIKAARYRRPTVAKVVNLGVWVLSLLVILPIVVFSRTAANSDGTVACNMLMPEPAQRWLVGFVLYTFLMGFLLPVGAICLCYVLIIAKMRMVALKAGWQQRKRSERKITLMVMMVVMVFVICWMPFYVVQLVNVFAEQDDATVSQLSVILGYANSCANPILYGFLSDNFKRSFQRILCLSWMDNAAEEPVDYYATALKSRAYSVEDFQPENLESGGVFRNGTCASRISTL
Sequence of rat Neonicotinoid receptor (NNR), Chrna7 (gene 25302) (Q05941 whole entry, looked up): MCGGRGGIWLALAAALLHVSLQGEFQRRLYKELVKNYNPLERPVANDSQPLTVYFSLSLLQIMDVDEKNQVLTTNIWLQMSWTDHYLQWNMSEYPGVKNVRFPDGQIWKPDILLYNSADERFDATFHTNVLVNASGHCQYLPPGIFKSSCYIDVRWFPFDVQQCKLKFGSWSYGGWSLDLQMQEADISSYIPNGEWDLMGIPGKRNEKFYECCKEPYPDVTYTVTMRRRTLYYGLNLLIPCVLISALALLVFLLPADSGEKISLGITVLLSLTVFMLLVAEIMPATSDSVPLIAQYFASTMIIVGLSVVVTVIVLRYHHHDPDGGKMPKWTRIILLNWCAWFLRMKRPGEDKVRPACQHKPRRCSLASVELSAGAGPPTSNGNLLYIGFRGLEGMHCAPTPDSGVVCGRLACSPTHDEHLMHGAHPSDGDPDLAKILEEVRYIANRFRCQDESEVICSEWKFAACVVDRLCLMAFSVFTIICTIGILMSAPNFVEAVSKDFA

The target of the first assay is rat Opioid Receptor, Non-selective Sodium (Na+) Binding, Oprm1 (gene 25601) (UniProt P33535). Briefly: NVS_GPCR_rOpiate_NonSelectiveNa: NovaScreen (NVS) G Protein-Coupled Receptor Assay for rat Opioid Receptor, Non-selective Sodium (Na+) Binding (AID 2283311). Put shortly: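 Filtration radioligand binding on rat forebrain membrane preparations, read 1.5 h after dosing. Single-concentration 25 µM primary screen in duplicate, followed by singleton concentration series to 50 µM max for actives; DMSO baseline.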
Sequence of rat Opioid Receptor, Non-selective Sodium (Na+) Binding, Oprm1 (gene 25601) (P33535 whole entry, looked up): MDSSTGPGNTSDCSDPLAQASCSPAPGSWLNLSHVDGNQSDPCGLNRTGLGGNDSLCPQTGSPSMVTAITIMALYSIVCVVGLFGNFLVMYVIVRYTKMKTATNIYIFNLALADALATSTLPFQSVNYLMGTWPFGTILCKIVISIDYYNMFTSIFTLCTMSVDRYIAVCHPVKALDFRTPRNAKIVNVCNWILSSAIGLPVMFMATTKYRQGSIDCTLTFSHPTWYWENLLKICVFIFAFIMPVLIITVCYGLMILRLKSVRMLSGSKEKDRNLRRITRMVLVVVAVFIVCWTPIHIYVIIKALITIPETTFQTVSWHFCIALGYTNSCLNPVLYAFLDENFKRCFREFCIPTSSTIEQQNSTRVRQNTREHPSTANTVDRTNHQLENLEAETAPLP
On to `CCOC(=O)c1ccc(O)cc1`, for which the molecule was called inactive.
The same measure, in the same setting: with `S=C(S)NCCNC(=S)S.[Mn+2].[S-]C([S-])=NCCN=C([S-])[S-].[Zn+2]` the entry was “inactive”.
Still for that read-out and setting: with `CSC(=O)c1cccc2nnsc12` the entry was “inactive”.
As to `CC(C)(c1ccc(O)cc1)c1ccc(O)cc1`, the AC50 is 25.4 µM (active) and 17 µM (active) and 20.5 µM (active).
As for `C=CCOC(Cn1ccnc1)c1ccc(Cl)cc1Cl` (stereo not drawn), the molecule was classed as inactive.
`CC(=O)S[C@@H]1CC2=CC(=O)CC[C@]2(C)[C@H]2CC[C@@]3(C)[C@@H](CC[C@@]34CCC(=O)O4)[C@H]12`: the concentration at half-maximal activity (AC50) was 17.8 µM (active).

In the next assay the target is rat Somatostatin Receptor (SST), Sstr1 (gene 25033) (UniProt P28646). Briefly: NVS_GPCR_rSST: NovaScreen (NVS) G Protein-Coupled Receptor Assay for rat Somatostatin Receptor (SST) (AID 2283314). Put shortly:
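Single-concentration duplicate screen (25 uM), then concentration-response up to 50 uM for chemicals passing a threshold such as 30% inhibition. Membranes came from rat forebrain. Binding was measured 1 h post-dose by filter radiodetection and scintillation, relative to DMSO.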
Turning to `CC(C)(C)[C@@H](O)[C@@H](Cc1ccc(Cl)cc1)n1cncn1`, the result was inactive.
In the case of `S=C(S)NCCNC(=S)S.[Mn+2].[S-]C([S-])=NCCN=C([S-])[S-].[Zn+2]`, the AC50 was 1.49 µM (active) and the result was inactive.
As for `COC(=O)c1ccccc1S(=O)(=O)NC(=O)Nc1nc(OC(F)F)cc(OC(F)F)n1`, the AC50 was 36.3 µM (active).

A further assay has as its target rat Neonicotinoid receptor (NNR), Chrna7 (gene 25302) (UniProt Q05941). Briefly: NVS_LGIC_rNNR_BungSens: NovaScreen (NVS) Ligand-Gated Ion Channel Assay for rat Neonicotinoid receptor (NNR) (AID 2283315). A digest of the protocol:
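Rat cortical membrane preparation incubated 2.5 h with tritiated or iodinated radioligand and test chemical. Bound radioactivity was filtered and counted by scintillation, and displacement was analysed against DMSO.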
In the case of `N[C@@H](Cc1cc(I)c(Oc2ccc(O)c(I)c2)c(I)c1)C(=O)O`, the molecule was called inactive.
In the case of `O=C(c1ccc(O)cc1O)c1ccc(O)cc1O`, the molecule was called inactive.
Regarding `C[C@]12C[C@H](O)[C@H]3[C@@H](CCC4=CC(=O)CC[C@@]43C)[C@@H]1CC[C@@H]2C(=O)CO`, the molecule was classed as inactive.
Take `CC(C)(c1ccc(O)cc1)c1ccc(O)cc1`: the result was inactive.
Take `CC(=O)S[C@@H]1CC2=CC(=O)CC[C@]2(C)[C@H]2CC[C@@]3(C)[C@@H](CC[C@@]34CCC(=O)O4)[C@H]12`: the AC50 is 17.1 µM (active).

The subject of the next assay is NCBI gene 24521. Briefly: NVS_IC_rKATPCh: NovaScreen (NVS) Ion Channel Assay for rat Potassium Channel, ATP-Sensitive (KATPCh) (AID 2283319). As for the experimental part:
(§1) NVS_IC_rKATPCh is a biochemical, single-readout assay that uses extracted gene-proteins from Rat cortical membranes in a tissue-based cell-free assay. Measurements were taken 2 hours after chemical dosing in a 48-well plate.NVS_IC_rKATPCh is one of one assay component(s) measured or calculated from the NVS_IC_rKATPCh assay. It is designed to make measurements of radioligand binding, a form of binding reporter, as detected with scintillation counting signals by Filter-based radiodetection technology.Data from the assay component NVS_IC_rKATPCh was analyzed into 1 assay endpoint. This assay endpoint, NVS_IC_rKATPCh, was analyzed in the positive analysis fitting direction relative to DMSO as the negative control and baseline of activity. Using a type of binding reporter, loss-of-signal activity can be used to understand changes in the binding as they relate to the gene Kcnj1. Furthermore, this assay endpoint can be referred to as a primary readout, because the performed assay has only produced 1 assay endpoint. To generalize the intended target to other relatable targets, this assay endpoint is annotated to the ion channel intended target family, where the subfamily is potassium channel.
Binding assays used specific radioligands (tritiated, iodinated) with non-radioactive competitive displacement ligands in agonist or antagonist protocols (as indicated) and various reference compounds and inhibitors to titrate specific binding to receptors and transporters. Most enzyme assays (CYPs, kinases, phosphatases, proteases, HDACs) used recombinant protein and specific substrates (fluorescence mostly, some colorimetric and radioactive) and inhibitors, followed by a biochemical separation of substrate and product. All assays for the biochemical HTS were initially run in duplicate at a single concentration (10 uM for CYP450 assays and 25 uM for all others). […]
For the molecule `CN(C)C(=O)Nc1ccc(Cl)c(Cl)c1`, the molecule was called inactive.
With `COC(=O)c1ccccc1C(=O)O`, the AC50 is 25 µM (active).
Take `c1ccc(Nc2ccccc2)cc1`: the molecule was classed as inactive.

Tested on in another assay: not listed separately
Briefly: NVS_IC_rCaDHPRCh_L: NovaScreen (NVS) Ion Channel Assay for rat Calcium Channel, Type L, Dihydropyridine Site (CaDHPRCh_L) (AID 2283320). The protocol: as §1, with “NVS_IC_rCaDHPRCh_L” for “NVS_IC_rKATPCh”, “1 hour” for “2 hours”, “plate.NVS_IC_rCaDHPRCh_L” for “plate.NVS_IC_rKATPCh”, “NVS_IC_rCaDHPRCh_L,” for “NVS_IC_rKATPCh,”, “Cacna1a.” for “Kcnj1.”, “calcium” for “potassium”
Binding assays used specific radioligands (tritiated, iodinated) with non-radioactive competitive displacement ligands in agonist or antagonist protocols (as indicated) and various reference compounds and inhibitors to titrate specific binding to receptors and transporters. Most enzyme assays (CYPs, kinases, phosphatases, proteases, HDACs) used recombinant protein and specific substrates (fluorescence mostly, some colorimetric and radioactive) and inhibitors, followed by a biochemical separation of substrate and product. All assays for the biochemical HTS were initially run in duplicate at a single concentration (10 uM for CYP450 assays and 25 uM for all others). Assay-chemical combinations meeting a pre-defined threshold (e.g., 30% inhibition and other criteria defined below) were then run in singleton concentration-response format with maximum concentration of 20 uM for CYPs and 50 uM for all others. Each assay was run with positive and negative controls, and concurrent controls on every plate. The follow-up (secondary) screen tested active chemical-pairs in concentration series, as well as a few additional assays not tested in the primary screen, some selected negative inactives, and several cases re-run in the concentration series for confirmatory purposes.
On to `CCOC(=O)C(C)Oc1ccc(Oc2nc3ccc(Cl)cc3o2)cc1` (stereo not drawn), for which the result was inactive.
Take `O=C(c1ccc(O)cc1O)c1ccc(O)cc1O`: the outcome was inactive.
Take `CC(C)(c1ccc(O)cc1)c1ccc(O)cc1`: the result was inactive.
Turning to `Oc1ccc(C(c2ccc(O)cc2)C(Cl)(Cl)Cl)cc1`, the AC50 was 6.47 µM (active).

A further assay has as its target Sodium channel protein type 1 subunit alpha (Rattus norvegicus) (UniProt P04774). Briefly: NVS_IC_rNaCh_site2: NovaScreen (NVS) Ion Channel Assay for rat Sodium Channel, Site 2 (NaCh) (AID 2283322).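 Further: hit means loss of radioligand binding signal relative to DMSO so AC50 marks displacement.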 A digest of the protocol: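 Initial duplicate single-point testing at 25 uM, followed by concentration-response runs for actives. Binding of radioligand to rat forebrain membranes quantified after 1 h via filter-based radiodetection.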
On to `CCOC(=O)NCCOc1ccc(Oc2ccccc2)cc1`, for which the result was inactive.
On to `CC(C)(c1ccc(O)cc1)c1ccc(O)cc1`, for which the AC50 is 25.4 µM (active) and the call was inactive.
Take `OB(O)O`: the molecule was called inactive.
As for `C=CCOC(Cn1ccnc1)c1ccc(Cl)cc1Cl` (stereo not drawn), the AC50 was 4.57 µM (active).
Regarding `CC(=O)S[C@@H]1CC2=CC(=O)CC[C@]2(C)[C@H]2CC[C@@]3(C)[C@@H](CC[C@@]34CCC(=O)O4)[C@H]12`, the half-maximal activity concentration (AC50) is 8.6 µM (active).
